{"source": "PubChem BioAssay (NCATS)", "key": {"[1]": {"experiment": "OV-KATE Cancer Cell Toxicity qHTS against the NCATS CANVASS Library (AID 1347345)", "method_in_brief": "(§1)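 Step one: seed 1000 cells per well. Step two: incubate 4 h. Step three: add test compounds in 11 concentrations. Step four: culture 72 h, then add CellTiter-Glo and record luminescence after 15min.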"}, "[2]": {"experiment": "HPAF-II Cancer Cell Toxicity qHTS against the NCATS CANVASS Library (AID 1347346)", "text": "(§2) Natural products and their derivatives continue to be wellsprings of nascent therapeutic potential. However, many laboratories have limited resources for biological evaluation, leaving their previously isolated or synthesized compounds largely or completely untested. To address this issue, the Canvass library of natural products was assembled (https://tripod.nih.gov/canvass), in collaboration with academic and industry researchers, for quantitative high-throughput screening (qHTS) across a diverse set of cell-based and biochemical assays. The pure (>85% purity by liquid chromatography/mass spectrometry [LC/MS]) Canvass library of 346 natural products were submitted by 45 academic laboratories and companies around the world. […] The library was formatted into 1536-well plates and evaluated in 50 qHTS (in an 11-pnt concentration series) bioassays with broad scope of disease-relevant mechanisms. The resulting data set from 50 different assays was then systematically analyzed to identify overall trends and specific natural products with interesting biological activities. […]\nCancer Cell Toxicity protocol for cell lines COV-362, OV-KATE, OV-SAHO, UWB1.289, UWB1.289-WTBRCA1, HEK-293, HPAF-II, Panc-1005, SW1088, or U-118MG. […] 7.#Luminescence signal was acquired via the ViewLux plate reader (PerkinElmer) using a clear filter, 2 second exposure and 2x binning settings."}, "[3]": {"experiment": "UWB1.289 Cancer Cell Toxicity qHTS against the NCATS CANVASS Library (AID 1347347)", "details": "UWB1.289 viability, CellTiter-Glo luminescence, 72 h", "method_in_brief": "as §1"}, "[4]": {"experiment": "OV-SAHO Cancer Cell Toxicity qHTS against the NCATS CANVASS Library (AID 1347348)", "method_in_brief": "as §1"}, "[5]": {"experiment": "Panc-1005 Cancer Cell Toxicity qHTS against the NCATS CANVASS Library (AID 1347349)", "method_in_brief": "as §1"}, "[6]": {"experiment": "U-118MG Cancer Cell Toxicity qHTS against the NCATS CANVASS Library (AID 1347351)", "method_in_brief": "as §1"}, "[7]": {"experiment": "SW1088 Cancer Cell Toxicity qHTS against the NCATS CANVASS Library (AID 1347350)", "details": "SW1088 viability, CellTiter-Glo luminescence, 72 h", "text": "as §2\nCancer Cell Toxicity protocol for cell lines COV-362, OV-KATE, OV-SAHO, UWB1.289, UWB1.289-WTBRCA1, HEK-293, HPAF-II, Panc-1005, SW1088, or U-118MG. […] Luminescence signal was acquired via the ViewLux plate reader (PerkinElmer) using a clear filter, 2 second exposure and 2x binning settings."}}, "note": "Records with an inconclusive call do not appear. Where a call stands in place of a potency, no number is given. The source made the active and inactive calls. Calls follow the shape of the dose curve; as a rule, active = well fitted cell-killing curve with a large enough effect; inconclusive = small, poorly fitted or top-dose-only effect; inactive = flat fitted curve, though single readings scatter.", "data": [{"smiles": "O=c1c(O)c(-c2ccc(O)c(O)c2)oc2cc(O)ccc12", "values": [{"measurement": "outcome", "setting": "[1]", "result": "inactive"}, {"measurement": "outcome", "setting": "[2]", "result": "inactive"}, {"measurement": "Potency", "setting": "[3]", "result": "7.47 µM (active)"}, {"measurement": "outcome", "setting": "[4]", "result": "inactive"}, {"measurement": "Potency", "setting": "[5]", "result": "inactive"}, {"measurement": "outcome", "setting": "[6]", "result": "inactive"}]}, {"smiles": "C=C(C)[C@@H]1CC[C@]2(C(=O)O)CC[C@]3(C)[C@H](CC[C@@H]4[C@@]5(C)CC[C@H](O)C(C)(C)[C@@H]5CC[C@]43C)[C@@H]12", "values": [{"measurement": "Potency", "setting": "[5]", "result": "18.8 µM (active)"}, {"measurement": "Potency", "setting": "[7]", "result": "4.73 µM (active)"}, {"measurement": "outcome", "setting": "[6]", "result": "inactive"}]}]}
